Results: the supplement of paper PMC12350171
Where a name gives a salt, the structure may show the parent alone.

What was measured:
Settings in all cases: 20 µM
[1] = tested on: Salmonella enterica typhimurium; assay: growth AUC normalised to DMSO control (fraction of control); higher = less growth inhibition, active = hit call of the paper
Procedure, shortened: (§1)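 Pathogens passaged twice anaerobically were inoculated at a starting OD578 of 0.01 into pre-reduced mGAM plates with drug at 20 μM and 1% DMSO, sealed with breathable membranes. Haemophilus parainfluenzae medium was supplemented with hemin and NAD. OD578 was read hourly for 24 h, with three biological replicates. Growth-curve AUC was computed by the trapezoidal rule up to the exponential-to-stationary transition and normalised to DMSO controls on the same plate.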

[2] = tested on: Shigella flexneri; assay: as above
Procedure, shortened: as §1

[3] = tested on: Vibrio cholerae; assay: as above
Procedure, shortened: as §1

[4] = tested on: Yersinia pseudotuberculosis; assay: as above
Procedure, shortened: as §1

[5] = tested on: P. vulgatus RND KO; assay: growth AUC normalised to DMSO control (median) (fraction of control); higher = less growth inhibition, active = hit call of the paper
Procedure, shortened: (§2)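 After two overnight anaerobic passages, strains were inoculated at OD578 0.01 into mGAM in 96-well plates containing approved-drug library compounds at 20 μM and 1% DMSO. Growth was followed by reading OD578 hourly for 24 h within an anaerobic incubator. Area under the curve, taken by the trapezoidal rule up to the start of stationary phase, was normalised to same-plate vehicle wells, and the median of three biological replicates is listed.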

[6] = tested on: P. vulgatus WT; assay: as above
Procedure, shortened: as §2

[7] = tested on: S. enterica typhimurium WT; assay: as above
Procedure, shortened: as §2

[8] = tested on: S. enterica typhimurium tolC KO; assay: as above
Procedure, shortened: as §2

Measured: growth AUC normalised to DMSO control
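For growth AUC normalised to DMSO control (median) in this document: active when median AUC fell below 0.1.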

CC(=O)O[C@]1(C(C)=O)CC[C@H]2[C@@H]3C=C(Cl)C4=CC(=O)[C@@H]5C[C@@H]5[C@]4(C)[C@H]3CC[C@@]21C [Cyproterone acetate]
inactive: [1] 1 | [2] 1.01 | [3] 1 | [4] 0.994 | [5] 0.896 | [6] 0.907 | [7] 1 | [8] 0.953

Cc1cn[nH]c1 [Fomepizole]
inactive: [1] 0.996 | [2] 0.992 | [3] 0.977 | [4] 0.996 | [5] 0.978 | [6] 0.985 | [7] 0.993 | [8] 0.997

Cc1cc(=O)oc2cc(O)ccc12 [Hymecromone]
inactive: [1] 1.01 | [2] 1 | [3] 0.998 | [4] 0.95 | [5] 1.03 | [6] 1.05 | [7] 0.999 | [8] 1.02

CO[C@@]1(NC(=O)C(C(=O)O)c2ccc(O)cc2)C(=O)N2C(C(=O)O)=C(CSc3nnnn3C)CO[C@@H]21 (stereo not given in full) [Moxalactam disodium salt]
active: [1] 0.00566 | [2] 0.0488 | [3] 0.639 | [4] 0.149 | [5] 0.0332 | [6] 0.0488

OC(CCN1CCCCC1)(c1ccccc1)C1CC2C=CC1C2 (stereo not given) [Biperiden hydrochloride]
inactive: [1] 0.987 | [2] 0.967 | [3] 0.934 | [4] 1 | [5] 0.994 | [6] 1.01 | [7] 1.01 | [8] 0.946

COc1ccc2c(c1)N(C[C@H](C)CN(C)C)c1ccccc1S2 [Methotrimeprazine maleate salt]
inactive: [1] 1.01 | [2] 1.03 | [3] 1 | [4] 0.99 | [5] 1.04 | [6] 1.02 | [7] 0.995 | [8] 0.954

Cc1cccc(CN2CCN(C(c3ccccc3)c3ccc(Cl)cc3)CC2)c1 (stereo not given) [Meclozine dihydrochloride]
inactive: [1] 0.989 | [2] 0.961 | [3] 0.885 | [4] 0.987 | [5] 1 | [6] 0.992 | [7] 1 | [8] 1

OC(CCN1CCCC1)(c1ccccc1)C1CCCCC1 (stereo not given) [Procyclidine hydrochloride]
inactive: [1] 0.975 | [2] 0.953 | [3] 0.937 | [4] 0.984 | [5] 0.96 | [6] 0.941 | [7] 1.01 | [8] 0.983

CC(=O)Nc1nnc(S(N)(=O)=O)s1 [Acetazolamide]
inactive: [1] 0.969 | [2] 0.962 | [3] 1.03 | [4] 0.984 | [5] 0.995 | [6] 0.974 | [7] 0.994 | [8] 0.998

CN1CCCCC1CCN1c2ccccc2Sc2ccc([S+](C)[O-])cc21 (stereo not given) [Mesoridazine besylate]
inactive: [1] 0.993 | [2] 0.978 | [3] 0.949 | [4] 1.01 | [5] 0.941 | [6] 0.885 | [7] 0.997 | [8] 0.944

COc1ccccc1OCC(O)CO (stereo not given) [Guaifenesin]
inactive: [1] 0.998 | [2] 1.02 | [3] 1.01 | [4] 0.992 | [5] 0.984 | [6] 0.987 | [7] 0.995 | [8] 0.99

Cc1c(OCC(F)(F)F)ccnc1C[S+]([O-])c1nc2ccccc2[nH]1 (stereo not given) [Lansoprazole]
inactive: [1] 1 | [2] 1 | [3] 0.941 | [4] 0.994 | [5] 0.984 | [6] 0.973 | [7] 1 | [8] 0.852

COc1cc(OC)c(C(=O)CCCN2CCCC2)c(OC)c1 [Buflomedil hydrochloride]
inactive: [1] 1 | [2] 0.997 | [3] 0.997 | [4] 1.01 | [5] 0.997 | [6] 0.994 | [7] 0.995 | [8] 1

CC(N)CCCC(C)(C)O (stereo not given) [Heptaminol hydrochloride]
inactive: [1] 1 | [2] 0.999 | [3] 0.986 | [4] 0.997 | [5] 1.01 | [6] 1.05 | [7] 1.01 | [8] 0.996

CC[C@@H](CO)NCCN[C@@H](CC)CO [Ethambutol dihydrochloride]
inactive: [1] 0.943 | [2] 0.976 | [3] 1 | [4] 1.01 | [5] 1.01 | [6] 0.998 | [7] 1 | [8] 0.989

CO[C@@H]1[C@@H](O[C@@H]2O[C@H](C)[C@@H](O[C@H]3C[C@@](C)(O)[C@@H](OC(=O)CC(C)C)[C@H](C)O3)[C@H](N(C)C)[C@H]2O)[C@@H](CC=O)C[C@@H](C)[C@@H](O)/C=C/C=C/C[C@@H](C)OC(=O)C[C@H]1OC(C)=O [Josamycin]
active: [1] 0.937 | [3] 0.0145 | [5] 0.0124 | [6] 0.00854 | [8] 0.0649
inactive: [2] 0.995 | [4] 0.971 | [7] 0.967

N[C@H]1CONC1=O [(S,-) Cycloserine]
inactive: [1] 1.01 | [2] 1.03 | [3] 1.04 | [4] 1.04 | [5] 0.897 | [6] 0.954 | [7] 0.997 | [8] 0.996

O=C1NCCN1c1ncc([N+](=O)[O-])s1 [Niridazole]
active: [1] 0.0187 | [2] 0.204 | [3] 0.036 | [5] 0.00953 | [6] 0.00802 | [7] 0.0321 | [8] 0.0104
inactive: [4] 0.93

C[C@@H]1CCC[C@H](C)N1NC(=O)c1ccc(Cl)c(S(N)(=O)=O)c1 [Clopamide]
inactive: [1] 0.976 | [2] 0.97 | [3] 0.982 | [4] 0.992 | [5] 1 | [6] 0.981 | [7] 1.01 | [8] 0.988

COCCCC/C(=N\OCCN)c1ccc(C(F)(F)F)cc1 [Fluvoxamine maleate]
inactive: [1] 0.992 | [2] 0.974 | [3] 0.943 | [4] 0.993 | [5] 0.968 | [6] 0.963 | [7] 0.991 | [8] 0.957

CCN(CC)CCOCCOC(=O)C1(c2ccccc2)CCCC1 [Carbetapentane citrate]
inactive: [1] 0.995 | [2] 1 | [3] 1 | [4] 1 | [5] 1.01 | [6] 1.01 | [7] 0.995 | [8] 0.992

Cc1cc(-n2c(=O)[nH]c(=O)n(C)c2=O)ccc1Oc1ccc(SC(F)(F)F)cc1 [Toltrazuril]
inactive: [1] 1.01 | [2] 0.995 | [3] 1 | [4] 1.01

Cc1cc(NC(=O)C2=C(O)c3ccccc3S(=O)(=O)N2C)no1 [Isoxicam]
inactive: [1] 0.982 | [2] 0.974 | [3] 0.901 | [4] 0.984 | [5] 0.979 | [6] 0.975 | [7] 0.991 | [8] 0.993

CC(=C(CCO)SSCC1CCCO1)N(C=O)Cc1cnc(C)nc1N (stereo in doubt) [Fursultiamine hydrochloride]
inactive: [1] 1.01 | [2] 0.965 | [3] 1 | [4] 1.01 | [5] 1.02 | [6] 0.995 | [7] 0.986 | [8] 0.999

Cc1onc(-c2c(Cl)cccc2Cl)c1C(=O)N[C@@H]1C(=O)N2[C@@H]1SC(C)(C)[C@@H]2C(=O)O [Dicloxacillin sodium salt hydrate]
inactive: [1] 0.997 | [2] 1.01 | [3] 1 | [4] 1.01 | [7] 1.01
active: [5] 0.081 | [6] 0.0487 | [8] 0.00514

CCC(=O)O[C@]1(C(=O)SCF)[C@H](C)C[C@H]2[C@@H]3C[C@H](F)C4=CC(=O)C=C[C@]4(C)[C@@]3(F)[C@@H](O)C[C@@]21C [Fluticasone propionate]
inactive: [1] 0.996 | [2] 1.01 | [3] 1 | [4] 1 | [5] 0.998 | [6] 0.988 | [7] 0.993 | [8] 0.998

CC(C(=O)O)c1ccc2c(c1)Cc1cccnc1O2 (stereo not given) [Pranoprofen]
inactive: [1] 0.999 | [2] 0.976 | [3] 0.993 | [4] 1.01 | [5] 1.04 | [6] 1.04 | [7] 1.01 | [8] 1
